Compound activity as filed in PubChem.
This is a sample that favours compounds with a hit; in the whole collection about 1.3% have one here.
IL2 activator – activators of IL-2 | IL-2 activation reporter assay, cell-based qHTS; stimulated with anti-CD3/CD4/CD28 beads; in transgenic mouse T cells | activation, % (series mostly up to about 46 µM) | actives 0.065% (n = 360,000); in the data active = activation above about 50%; inconclusive = mostly about 30% to 49%
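Screening format: compound pinned onto unstimulated transgenic mouse T cells, 60 min incubation, then anti-CD3/anti-CD4/anti-CD28 bead stimulation for 18 hours at 37 degrees C, followed by EGFP and DsRed detection.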
TCR activator – T cell receptor activation; primary human leukocytes, anti-CD3, IL-2 HTRF, 48 h; Potency, µM (top dose mostly 9.22 µM), hits mostly activators; 330,000 tested, under 10 active; AID 504894
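48 hr co-incubation of compounds, a-CD3 beads and primary human leukocytes; IL-2 quantified homogeneously by HTRF with anti-IL-2 K and d2 conjugates.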
Mito fusion act – mitochondrial division inhibition or fusion activation; S. cerevisiae fusion-defective mutant growth rescue, CellTiterGlo 48 h; Potency, µM (titrated, usually from 46.1 µM), most hits filed as activators; actives 0.23% (n = 320,000); note: nearly all actives have a fitted effect of over 45% in size
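Compounds are tested for their ability to restore growth of mitochondrial fusion-defective yeast strains at non-permissive 37C in YPEG medium over 48 hours. Viability is quantified by luciferase luminescence.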
p53 reactivator – re-activators of mutant p53 | H1299 p53-A138V BP100-luciferase reporter, luminescence, 24 h | actives 0.063% (n = 320,000) | Potency, µM (top dose mostly 92.2 µM), most hits filed as activators; note: nearly all actives have a fitted effect of over 45% in size
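H1299 (p53-null), stable ts p53-A138V + BP100-Luc; 1000 cells/well, Opti-MEM/10% FBS; cpd 4 pt, 1:5; 24 h, 37 deg C, 5% CO2; detection reagent 10 min RT; luminescence.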
BRCA1 expr act – BRCA1 expression activation | actives 1.1% (n = 380,000) | Potency, µM (series often up to 46.1 µM), hits mostly activators | AID 624202 | MCF7-BRCA1-FFLuc reporter, luminescence, 48 h; response scale: scaled: vehicle 0%, 10 µM genistein 100%; note: nearly all actives have a fitted effect of over 80% in size
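Cells: MCF7-BRCA1-FFLuc, 2000/well. Exposure: 48 h, 37 °C, 5% CO2. Read: luminescence, 15 min post-substrate. Controls: genistein 10 microM (maximal activation), DMSO (neutral).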
A number is an active result; n = inactive; u = inconclusive; x = no result given. Unless noted, calls come from the whole dose curve; as a rule, active = well fitted curve in the direction sought with a large enough effect; inconclusive = small, poorly fitted or top-dose-only effect, or another doubt; inactive = no such curve, though single readings can be large; an effect the other way counts as inactive or inconclusive.

SMILES	IL2 activator	TCR activator	Mito fusion act	p53 reactivator	BRCA1 expr act
CCCC(=O)Nc1ccc(C(=O)NN=C(C2CC2)C2CC2)cc1	n	n	n	n	n
COc1ccc(NC(=O)Nc2ccc3[nH]ccc3c2)cc1	n	n	x	x	3.2µM
COc1cccc(NC(=O)CN2C(=O)C3(SCC(=O)N3c3cc(C)cc(C)c3)c3ccccc32)c1 (stereo not given)	x	x	x	x	n
CSc1ccccc1C(=O)Nc1ccc2c(c1)CCC2	n	n	n	u	11µM
O=C(Nc1ccc2c(c1)CCC2)c1ccccc1Br	n	n	n	u	u
O=C(NCc1cccs1)c1cc2c(s1)CCCC2	n	n	n	u	13µM
COc1ccccc1OCCNC(=O)c1ccc2c(c1)CCC2	n	n	n	u	11µM
COc1ccc(CN(Cc2ccccc2)C(=O)c2ccno2)cc1COc1ccc(NC(C)=O)cc1	x	x	x	x	n
O=C(NCCCCCCNC(=O)c1cccs1)c1cccs1	n	n	n	n	n
O=C(Nc1ccc(Cl)cn1)c1cnn2c1NC(=C1CC1)C=C2C(F)F	x	x	x	x	n
CCCNc1nc(Nc2ccc([N+](=O)[O-])cc2)nc(N2CCOCC2)n1	x	x	x	x	n
C/C(=N\NC(=O)c1c(Br)cnn1C)c1ccc(NC(=O)c2ccc(F)cc2)cc1	n	n	n	n	7.9µM
CCOCCCNc1ccc(-c2ccccc2)nn1	n	x	n	u	2.8µM
O=C(COc1ccccc1C(=O)Nc1ccccc1)NCCCCc1ccccc1	x	x	x	x	n
CC(C)(C)c1csc(NC(=O)c2ccc(Br)o2)n1	n	n	n	u	10µM
Cn1c(SCc2ccccc2)nnc1-c1ccc2c(c1)OCO2	n	n	n	u	6.3µM
Cc1nc(N2CCN(C)CC2)c2nnn(Cc3ccccc3)c2n1	x	x	x	x	n
O=C(N/N=C1\CCCc2ccccc21)c1ccccc1Cl	n	n	n	n	10µM
Cc1cc(C)cc(-n2c(SCC(=O)Nc3ccccc3)nc3c(oc4ccccc43)c2=O)c1	x	x	x	x	n
CC[C@]1(O)C[C@H]2CN(CCc3c([nH]c4ccccc34)[C@@](C(=O)OC)(c3cc4c(cc3OC)N(C=O)[C@H]3[C@@](O)(C(=O)OC)[C@H](OC(C)=O)[C@]5(CC)C=CCN6CC[C@]43[C@@H]65)C2)C1	x	x	x	x	n
CC(O)CNc1nc2sc3c(c2c(=O)n1CCc1ccccc1)CCCCC3 (stereo not given)	n	n	20µM	u	n
CCOCCCNc1nc2ccccc2[nH]1	n	n	n	u	n
O=C(NNC(=S)Nc1ccccc1Cl)c1ccccc1Br	n	n	n	u	8.9µM
O=C(CN1C(=O)NC2(CCCCCC2)C1=O)Nc1cccc(F)c1	n	n	n	n	n
COc1ccccc1CCNC(=O)c1ccc(Br)s1	n	n	n	n	8.9µM
SMILES	IL2 activator	TCR activator	Mito fusion act	p53 reactivator	BRCA1 expr act
O=C(NCCCc1ccccc1)c1cnc2n(c1=O)CCS2	n	n	n	u	6.3µM
O=C(c1ccc(Cl)cc1)N1CCN(c2ccc([N+](=O)[O-])c3ncccc23)CC1	x	x	23µM	x	x
CCCCS/C(=C(/C#N)C(N)=O)c1cc2c([nH]1)CCCC2	n	n	12.6µM	u	n
Cc1ccc2c(c1)N(C(=O)CCC(=O)NCc1cccc(Cl)c1)CC(C)O2 (stereo not given)	n	n	16µM	x	n
O=C(OCc1ccc(Br)cc1)c1ccncc1	n	n	n	n	n
Cc1ccc(-c2noc(CN(C(=O)COc3cc(C)cc(C)c3C)C(C)C)n2)cc1	x	x	x	x	n
CCc1ccc(N/C(SC)=C(/C#N)C(N)=O)cc1	n	n	n	n	n
CC(=O)NC(c1ccc(C)cc1)c1cc([N+](=O)[O-])c2cccnc2c1O (stereo not given)	n	n	n	n	n
CCOc1ccc(NC(=O)Nc2cc(C)ccc2F)cc1	n	n	n	u	2.5µM
O=C(NCCc1ccc(Cl)cc1)c1cnc2n(c1=O)CCS2	n	n	n	u	u
O=C(Cc1ccc(Cl)cc1)Nc1ccc(Cl)cn1	n	n	n	x	u
CCC(C)c1ccc(NC(=O)c2cccnc2)cc1 (stereo not given)	n	n	n	n	3.5µM
COc1cc(C)nc(N2CCCC(C(=O)NC3CCC(C)CC3)C2)n1 (stereo not given)	n	n	n	u	3.5µM
CC(C)(C)NC(=O)NC(=O)COc1ccc(Br)cc1Br	n	n	u	u	n
O=C(Nc1ccc(Br)cc1)C1CCN(S(=O)(=O)c2cccc3nsnc23)CC1	x	x	x	x	n
CCCCNC(=S)N1CCN(C(c2ccccc2)c2ccccc2)CC1	n	n	u	n	n
Cc1ccc2oc3nc(C)c(C(=O)O)cc3c(=O)c2c1	n	n	n	n	2.8µM
CC(Cc1ccccc1)NC(=O)c1cc2ccccc2o1 (stereo not given)	n	n	n	u	7.1µM
O=S(=O)(c1cccs1)N1CCN(c2nc(-c3cccs3)nc3ccccc23)CC1	x	x	x	x	n
O=C(c1cccc(Cl)c1)N1CCC(=O)N(C(COCc2cccc(Cl)c2)Cc2ccccc2)CC1 (stereo not given)	n	n	u	n	n
O=C1SC(Nc2ccccc2)C(=O)N1c1ccccc1 (stereo not given)	x	x	x	x	n
CCOc1ccc(NC(=O)c2nccnc2CO)cc1	n	n	n	u	5.6µM
O=C(CC(Cl)(Cl)Cl)N1CCN(/[N+]([O-])=N/Oc2ccc([N+](=O)[O-])cc2[N+](=O)[O-])CC1	x	x	x	x	n
CN(C)CCCNc1cc(C(C)(C)C)nc2c(-c3ccccc3)cnn12	n	n	n	n	5.6µM
CC(C)(C)SCCNC(=O)CN(c1ccc(F)c(Cl)c1)S(C)(=O)=O	n	n	n	n	n
SMILES	IL2 activator	TCR activator	Mito fusion act	p53 reactivator	BRCA1 expr act
CC1CCc2c(sc(NC(=O)C3CCCO3)c2C#N)C1 (stereo not given)	n	n	n	n	10µM
O=C(COc1ccccc1C(=O)Nc1ccccc1)Nc1ccc(Br)cc1	x	x	x	x	n
c1ccc(-c2nc(N3CCN(c4ccccc4)CC3)nc(-n3ccnc3)n2)cc1	n	n	n	n	n
CCOc1ccc(N(CC(=O)Nc2ccc(C)cc2)S(C)(=O)=O)cc1	n	x	n	u	8.9µM
CCOc1ccc(NC(=O)C(Cc2ccccc2)N2C(=O)c3cccc4cccc(c34)C2=O)cc1 (stereo not given)	97	n	n	n	n
O=C(N/N=C/c1ccc(-n2ccnc2)cc1)c1cccs1	n	n	n	n	11µM
CCn1ccc(C(=O)Nc2cccc(Cl)c2)n1	n	n	n	n	u
CC(C)CNc1ncnc2oc(-c3ccco3)c(-c3ccco3)c12	x	x	x	x	n
NC(=O)c1ccccc1OCC(=O)Nc1ccc2c(c1)OCCO2	n	n	n	n	3.5µM
COc1ccc(OC)c(/C=C/c2sc3ccccc3[n+]2C)c1	x	x	x	x	n
C/C(=N\NC(=O)c1c(Cl)cnn1C)c1cccc(NC(=O)c2ccc(C)cc2)c1	n	n	n	n	6.3µM
CCN(CC)c1ccc(/C=C(/C#N)c2nc3ccc(C)cc3[nH]2)c(OC(C)C)c1	218.5	n	n	n	n
Cc1[nH]c2ccccc2c1C1(O)C(=O)N(Cc2ccccc2)c2ccc(Cl)cc21 (stereo not given)	x	x	x	x	n
